RORg inh: qHTS for inhibitors of ROR gamma transcriptional activity. Drosophila S2 Gal4-RORgamma UAS-luciferase reporter, 20 h. 5.4% of 310,000 active. Nuclear receptor ROR-gamma (Mus musculus), P51450. Potency, µM (titrated, usually from 53.6 µM), hits mostly inhibitors; also: nearly all actives have a fitted effect of over 60% in size
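Drosophila S2 cells stably expressing Gal4-DBD/mouse RORγ fusion under metallothionein promoter plus UAS-luciferase; compound 1 h, then 700 uM CuSO4 induction for 20 h at ambient temperature; inhibition read as reduced luminescence.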
TRPV1 agonist: HTS Assay for Compounds that Act as Agonists of the Vanilloid Receptor 1 | Transient receptor potential cation channel subfamily V member 1 (Homo sapiens), Q8NER1 | TRPV1-expressing cells, Fluo-8 calcium influx, agonist mode | activation, % at 8.33 µM | 0.19% of 320,000 active; in the data active = activation above about 80%; inconclusive = between about 30% and that limit
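Fluo-8 calcium influx in TRPV1-expressing cells, kinetic read (ex 480/em 520 nm). Compound added and read 3 min for agonist activity, followed by capsaicin at EC20 final and 2 min further read for enhancement.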
TRPV1 PAM: HTS Assay for Compounds that Act as Potentiators of the Vanilloid Receptor 1; Transient receptor potential cation channel subfamily V member 1 (Homo sapiens), Q8NER1; TRPV1-expressing cells, Fluo-8 calcium influx, capsaicin EC20 potentiation; potentiation, % at 8.33 µM; 0.02% of 320,000 active; in the data active = potentiation above about 80%; inconclusive = between about 30% and that limit
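Cells expressing TRPV1 were dye-loaded with Fluo-8 and read kinetically: 10 s baseline, 3 min after compound (agonist portion), then 2 min after EC20 capsaicin (allosteric enhancer portion). Calcium-bound dye fluorescence at 480/520 nm.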
Gal4-VP16 FLuc: VP16 counterscreen qHTS for inhibitors of ROR gamma transcriptional activity; Drosophila S2 Gal4-VP16 UAS-luciferase, luminescence, 20 h; Potency, µM (top dose mostly 53.6 µM), actives largely listed as inhibitors; 3.5% of 310,000 active;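 also: Gal4-VP16 expression switched on by copper sulfate through the metallothionein promoter; nearly all actives have a fitted effect of over 50% in size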
uPA surface inh: qHTS for Inhibitors of Cell Surface uPA Generation | cell surface uPA generation assay, qHTS | Potency, µM (doses to about 38.3 µM), hits mostly inhibitors | AID 540303, 2011 | 0.31% of 330,000 active; active = well fitted inhibition curve with a large enough effect; inconclusive = small, poorly fitted or top-dose-only effect; inactive = no such curve, though single readings can be large or run the other way; tested in mouse RAW 264.7 cells; also: nearly all actives have a fitted effect of over 55% in size
Each line names hits and unclear results; the compound was inactive in the other large screens. Shown are actives, neighbours in structure and some others; about 5.8% of the full set was active somewhere. Unless noted, calls follow the shape of the dose curve; as a rule, active = well fitted curve in the direction sought with a large enough effect; inconclusive = small, poorly fitted or top-dose-only effect, or another doubt; inactive = no such curve, though single readings can be large; an effect the other way counts as inactive or inconclusive.

S=C(NCCc1ccccc1)N/N=C/c1cccs1	none (no result: RORg inh, TRPV1 agonist, TRPV1 PAM, Gal4-VP16 FLuc)
COc1ccc(C(=O)OCC(=O)c2c(N)n(C)c(=O)n(C)c2=O)c(OC)c1OC	none (no result: RORg inh, TRPV1 agonist, TRPV1 PAM, Gal4-VP16 FLuc)
Cc1c(/C=N/NC(=O)CNc2ccccc2)c2ccccn2c1C(=O)c1ccccc1	RORg inh inconclusive
O=C(Nc1cccnc1)c1cc2c(ccc3ccccc32)o1	RORg inh 1.4µM, TRPV1 agonist inconclusive, Gal4-VP16 FLuc inconclusive
C=C(C)CNC(=S)NN=C1c2ccccc2-c2ccccc21	RORg inh 3.2µM, Gal4-VP16 FLuc inconclusive
CCCCCCCCCCOC(=O)Cn1c(COc2ccccc2)[n+](C)c2ccccc21	RORg inh inconclusive, Gal4-VP16 FLuc inconclusive
COc1ccc(C(=O)NCCCNC(=O)c2cccnc2)cc1OC	none
O=C(CN1C(=O)C2CCCCC2C1=O)Nc1nccs1 (stereo not drawn)	none
O=C(CCNC(=O)c1ccco1)Nc1ccc(SC(F)F)cc1	none
Cc1cc(C(=O)CN2C(=O)c3ccccc3S2(=O)=O)c(C)n1-c1ccccc1	RORg inh 11.2µM, Gal4-VP16 FLuc 11.2µM
COc1ccc(O)c(/C=N/n2c(-c3ccco3)csc2=Nc2cccnc2)c1	none
O=C(N/N=C/c1cccs1)c1cccc(S(=O)(=O)Nc2ccc(Cl)cc2)c1	RORg inh 4µM, Gal4-VP16 FLuc 5.6µM
O=C(CCC(=O)c1ccc(-c2ccccc2)cc1)Nc1cccnc1	TRPV1 agonist inconclusive
COc1ccc(CNc2ncncc2-c2ccc(N(C)C)cc2)c(OC)c1	none (no result: TRPV1 agonist, TRPV1 PAM, uPA surface inh)
COc1ccc(COc2cc(-c3cccc(OC)c3)nc3ccc(N)cc23)cc1	RORg inh inconclusive, uPA surface inh 1.12µM
Cc1cc(C)c(OCC(=O)Nc2nc(-c3ccccn3)cs2)c(C)c1	RORg inh 2.8µM, Gal4-VP16 FLuc inconclusive
CC(C)c1ccc(NC(=O)N2CCOCC2)cc1	TRPV1 agonist 95
CCCCC/C=C\C[C@@H]1O[C@H]1/C=C/C(O)C/C=C\CCCC(=O)O (stereo partly drawn)	none (no result: TRPV1 agonist, TRPV1 PAM, uPA surface inh)
CC(C)(C)c1nnc(NC(=O)c2cc(-c3ccccc3)nc3ccccc23)s1	RORg inh 5.6µM, Gal4-VP16 FLuc 10µM
CC(=O)NNc1nc(-c2ccccc2)cs1	none
COc1ccc(/C=C/C(=O)ONC2=NCCCCC2)cc1OC	RORg inh 11.2µM
CCCCOC(=O)c1cc2c(cn1)[nH]c1ccccc12	RORg inh 16µM, Gal4-VP16 FLuc 32µM (no result: TRPV1 agonist, TRPV1 PAM, uPA surface inh)
O=C(NC(=S)N1CCN(c2ccc(Cl)cc2[N+](=O)[O-])CC1)c1ccco1	RORg inh 0.28µM, Gal4-VP16 FLuc 0.25µM
Cc1noc(C)c1C(=O)Nc1nc(-c2ccc(F)cc2)cs1	none (no result: RORg inh, Gal4-VP16 FLuc)
COc1cccc(/C=N/NC(=S)NCCc2ccccc2)c1OC	RORg inh 11µM, Gal4-VP16 FLuc inconclusive
C/C(=N\NC(=O)c1cc2ccccc2cc1O)c1ccccn1	RORg inh 0.2µM, Gal4-VP16 FLuc 0.13µM
O=C1c2ccccc2C(=O)C1c1ccccn1	RORg inh inconclusive
CC(=O)Nc1cccc(-n2nnc(SCC(=O)N(C)c3ccccc3)n2)c1	none
O=C(NCc1cccs1)c1cc(-c2ccccc2)nc2ccccc12	none
COc1ccc(-c2c(C)nn(-c3ccccc3)c2N)cc1	none (no result: uPA surface inh)
N#Cc1cnc(Nc2nc3ccccc3o2)nc1-c1ccccc1	RORg inh 2.51µM, Gal4-VP16 FLuc 5.01µM
CCCCN(C)CCn1c(=S)[nH]c2cc(OCC)c(OCC)cc2c1=O	RORg inh 11µM, Gal4-VP16 FLuc inconclusive
COC(=O)[C@@]1(Cc2ccc(F)cc2)[C@@H]2C(=CC(=O)[C@H]2CC(=O)C(=O)N2CCCC2)CN1C(=O)c1ccccc1	RORg inh 14µM, Gal4-VP16 FLuc inconclusive (no result: TRPV1 agonist, TRPV1 PAM, uPA surface inh)
N#Cc1cccc(-c2nc(NCc3cccnc3)c3ccccc3n2)c1	none (no result: TRPV1 agonist, TRPV1 PAM, uPA surface inh)
CCC1=C2CC[C@H]3C(=O)N(C)C(=O)[C@H]3[C@H]2[C@@]2(Cc3ccccc3)C(=NCCc3c[nH]c4ccccc34)OC(=O)N2C1=O	none (no result: TRPV1 agonist, TRPV1 PAM, uPA surface inh)
COCCNC(=S)NNc1ccccc1[N+](=O)[O-]	RORg inh inconclusive, Gal4-VP16 FLuc 11.2µM

High-throughput results (PubChem BioAssay)
